Screens: PubChem BioAssay, Broad Institute
The entries come from a sample that favours hits as a whole.
Tgondii IFNg: T. gondii growth inhibition with IFN-gamma, primary screen, cell-based | activity change, negative = inhibition, % (test concentration not listed) | AID 1259416, 2018 | Toxoplasma gondii growth in IFN-gamma-treated host cells; hits give low values | actives 3.8% (n = 69,000); in the data active = activity change below about -70%, passing the limit was not always enough;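 note: host cells are HeLa cells infected with Toxoplasma gondii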
* marks the source's active call; other numbers are inactive results; i = inactive; ! = repeats disagree.

SMILES | Tgondii IFNg
COc1ccc(N2CCN(C(=O)Cn3ncc4c(N5CCCC5)ncnc43)CC2)cc1 | 68
Cc1n[nH]c(C)c1CCC(=O)N1CC(=O)N(C2CCCCC2)CC(OCc2ccccc2)C1 (stereo not given) | 0
O=C(Nc1cccc(Cl)c1)N[C@H]1CC[C@@H](CCn2cc(Cc3ccccc3)nn2)O[C@@H]1CO | -41
CN(C)C(=O)CN1CCN(Cc2cccc(C(=O)Nc3cnn(C)c3)c2)CC1 | 11
O=C(NCc1cn2c(n1)CN(Cc1ccc(F)cc1)CC2)C1CCC1 | 51
COc1ccc([C@H]2C/C=C\C[C@@H](c3ccc4c(c3)OCO4)NC(=O)CCC(=O)N2)c(OC)c1 | -52
Cc1nc(CN2CCC(N(C)Cc3ccccc3)CC2C(=O)O)cs1 (stereo not given) | -10
CCCOc1ccccc1CN1CCn2c(CO)nnc2C1 | -31
Cc1cn(C2CC(O)C(CO)O2)c(=O)[nH]c1=O (stereo not given) | -7
COc1ccc(-c2nc3c(s2)CN(S(=O)(=O)c2ccc(C(C)(C)C)cc2)CC3)cc1 | -1
O=C(Nc1cnn(-c2ncncc2N2CCSCC2)c1)NC1CCCCC1 | 18
COc1ccc(C(C)N(C)CC2=COCCO2)cc1 (stereo not given) | 10
OCC(O)CN1CCN(c2ccccc2)CC1 (stereo not given) | -5
CN(C)[C@@H]1CCN(S(=O)(=O)C2CC2)[C@@H]1Cc1ccccc1 | -25
COc1ccc(S(=O)(=O)Nc2cncc(C(=O)Nc3ccc(F)cc3F)c2)cc1OC | 35
O=C1CC(c2cccs2)Cc2nc(N3CCN(CCO)CC3)ncc21 (stereo not given) | 263
CCC(=O)N(Cc1ccc(C)cc1)Cc1cc2cccc(C)c2n2nnnc12 | 34
Cc1ccc(Nc2nc(C(=O)NC3CCCCC3)nc3ccccc23)cc1 | -52
CCn1c(=O)[nH]c2cc(Cl)c(Cl)cc21 | -84*!
COC(=O)[C@@]12OC[C@]34[C@H]([C@@H](O)[C@@H]1O)[C@@]1(C)CC(=O)C(=O)C(C)[C@@H]1C[C@H]3OC(=O)[C@H](OC(=O)/C=C(\C)C(C)C)[C@@H]24 (stereo not given in full) | -89*
Cc1nc(-c2ccccc2)[nH]c(=O)c1CC(=O)NC(C)Cc1ccccn1 (stereo not given) | -1
CCCNC(=O)c1cc2c(c(-c3cccc(-c4cc5ccccc5o4)c3)n1)[C@H](CCO)N(C(=O)NC(C)C)C2 | -71*
Clc1ccccc1CCNc1nc(-c2nnc(-c3ccccc3)o2)nc2ccccc12 | -61
CCc1ccc(Nc2nc(C(=O)NCc3cccc(OC)c3)nc3ccccc23)cc1 | -72*
CCOc1ccccc1Nc1nc(-c2nnc(-c3cccc(C)c3)o2)nc2ccccc12 | -51
SMILES | Tgondii IFNg
CO[C@@H]1CN(C)C(=O)c2cc(NC(=O)c3ccc(Oc4ccccc4)cc3)ccc2OC[C@@H](C)NC[C@H]1C | -119*
Cc1oc(-c2cccc(C(F)(F)F)c2)nc1CN1CCCC(C(N)=O)C1 (stereo not given) | 4
CN(C)c1ncc2c(n1)[C@H]1CN(C(=O)c3ccccc3)C[C@@H]1S(=O)(=O)C2 | 1
COc1ccc(-c2ncnc3c2c(C(=O)N2CCCC2)c2ccccn23)cc1 | -50
CCN1c2cc(C)ccc2-n2cccc2C12CCN(C(=O)Nc1ccccc1C)CC2 | 15
CCNC(=O)[C@@H]1C[C@H](N)CN1C(=O)CCc1ccc(C)c(C)c1 | 75
CN(C)C(=O)N1CCC2(CC1)CC(COCC1CC1)N(CC1CC1)C2 (stereo not given) | 1
O=C(Nc1ccc2c(c1)OCCO2)c1c(O)c2cccnc2n(-c2ccc(F)cc2)c1=O | -15
Cc1ccc(F)cc1-c1ccc(N)nc1 | -26
C[C@]12CCC(=O)C=C1CCC1C2C(=O)C[C@@]2(C)C1CC[C@]2(O)C(=O)CO (stereo not given in full) | 12
Cc1ccc(NC(=O)CN2C(=O)CCc3cc(S(=O)(=O)N4CCCCC4)ccc32)cc1C | 3
O=C(NCc1ccc(F)cc1F)c1cc(-c2cnc(N3CCCC3)nc2)cn1CC1CC1 | -103*
Cc1noc([C@@]23COC[C@@H]2CN(Cc2csc(C)n2)C3)n1 | 4
Cc1nn(C)c(C)c1-c1ccnc(NCCc2cscn2)n1 | -43
c1cnc(Nc2cc(CCC3CCNCC3)ccn2)cn1 | -4
COC1C2CCC1N(S(=O)(=O)c1cccs1)C2 (stereo not given) | -77*
Cc1cccc(NC(=O)c2nnn(Cc3nc(-c4ccc(OC(C)C)cc4)oc3C)c2C)c1C | -89*
Cn1nccc1C(=O)N1CCC2(CC1)Nc1cc(F)ccc1-n1cccc12 | 63
O=C1C[C@H]2CC[C@@H](CN1)N2C(=O)CCc1cccnc1 | -37
CC1CCN(C(=O)c2cc3ccccc3s2)CC1 | 19
CSc1ncc(CN(C)C(C)c2ccco2)cn1 (stereo not given) | 21
CN1CCC(N2CCN(c3ncccc3-c3nnc(-c4ccc(Cl)cc4)o3)CC2)CC1 | -1
CC(C)ON([C@@H](C(=O)NO)C(C)C)S(=O)(=O)c1ccc(-c2ccccc2)cc1 | -75*
CO[C@H]1CN(C)C(=O)c2cc(NC(=O)c3ccc(Oc4ccccc4)cc3)ccc2OC[C@H](C)NC[C@H]1C | -98*
CCOC(=O)c1ccc(NC(=O)Nc2ccc(-c3nc(-c4ccc(C)cc4C)co3)cc2)cc1 | -2
SMILES | Tgondii IFNg
O=C(Cn1cnc2ccccc21)N1CCC(c2ccccc2)C1 (stereo not given) | 5
Cc1nc(-c2ccccc2)sc1CCNC(=O)C(=O)Nc1ccc(F)cc1 | 296
COCC(=O)N1CCCN(C/C(C)=C/c2ccccc2)CC1 | -49
CCCC(=O)N1CCC(C)(C(=O)NCc2ccc(F)cc2F)CC1 | 21
Cc1nn(-c2ccccc2)nc1C(=O)Sc1ccc(Cl)cc1 | -59
C[C@@H]1CN([C@H](C)CO)C(=O)c2cc(C#Cc3ccccc3)cnc2O[C@@H]1CN(C)C(=O)c1ccccc1 | 17
CCn1c(C2CCCNC2)nn(Cc2ccc(Cl)s2)c1=O (stereo not given) | 2
O=C(c1ccccc1C1CCNC1)N1CCC(O)(Cn2ccnc2)CC1 (stereo not given) | 4
C/C(=N\NC(=S)N1CCC1)c1ccccn1 | -80*
CC1=C(C(=O)NCCCN2CCN(c3ccc(F)cc3)CC2)C2(CCN(Cc3ccccc3)CC2)OC1=O | 17
COc1cccc(C(=O)N2CCNCC2C(=O)N2CCN(C)CC2)c1C (stereo not given) | 2
Cc1cc(C)n(-c2nnc(SCC(=O)Nc3ccccc3)c3ccccc23)n1 | 3
c1ccc(CN2CCC(NCc3ccccc3-n3ccnc3)CC2)nc1 | 1
Cc1ccc(Cl)cc1NC(=O)N1CCC(c2nc(C(=O)N(C)C)c(C)o2)CC1 | -38
Cc1oc(-c2ccc(NC(=O)c3ccccc3Br)cc2)nc1Cn1cccn1 | -94*
COc1ccc(CN(C)C[C@@H]2OCCCC[C@H](C)Oc3ccc(NC(=O)C4CCCCC4)cc3C(=O)N([C@@H](C)CO)C[C@@H]2C)cc1 | 93
Cc1ccc(-c2nnc(-c3nc(NCCC4=CCCCC4)c4ccccc4n3)o2)cc1 | i
Cc1ccc(C2(O)C(=O)N(Cc3nc(-c4ccccc4)oc3C)c3ccccc32)cc1 (stereo not given) | -48
CN1C(=O)c2cc(NC(=O)c3ccc(C(F)(F)F)cc3)ccc2OC[C@H]2O[C@H](CC(=O)NCc3ccc4c(c3)OCO4)CC[C@H]21 | -37
O=C(Nc1ccc2c(c1)OCCO2)N1CCC2(CC1)Nc1cc(F)ccc1-n1cccc12 | i
CCc1cnc(N2CC[C@H]3CN(Cc4cccnc4)S(=O)(=O)[C@@H]3CC2)nc1 | -32
O=C(c1ccccc1)N1CCS(=O)(=O)[C@H]2CCNCC[C@@H]21 | 0
Cc1ccc(Nc2nc(-c3nnc(-c4ccc(C)cc4)o3)nc3ccccc23)cc1 | 42
CN(C)C(=O)CN1CCOCC2(CCN(C(=O)Nc3ccc(Cl)cc3)CC2)C1 | 0
COc1cc(N2CCc3cc(C(=O)O)c(C)nc3CC2)ncn1 | -23
COc1ccc(-n2c(CC#N)nnc2SCc2c(C)c(C)c(C)c(C)c2C)cc1 | -89*
